Test results: PubChem BioAssay (NCATS)
Results filed as inconclusive are left out. The source made the active and inactive calls. Calls follow the shape of the dose curve; as a rule, active = well fitted inhibition curve with a large enough effect; inconclusive = small, poorly fitted or top-dose-only effect; inactive = flat fitted curve, though single readings scatter.

system: astro; experiment: Drug repurposing screens with cells derived from glioblastoma tumor samples (AID 1345199); conditions: viability, ATP luminescence, 48 h; series mostly up to 45.9 µM; activity, negative = cell killing: at the top concentration; also: nearly all actives have a fitted effect of over 40% in size
Procedure: CD133+ cells were isolated from GBM patient biopsies and cultured as neurospheres. Neurospheres from four patients were used to screen the NCATS pharmaceutical collection (NPC) library of approved drugs and bioactive compounds. […] The neurospheres were incubated with drugs for 48 hours in 1536-well format, then assayed with an ATP content cell viability assay. […] These hits were cherry picked to confirm activity in the four original GBM lines screened plus three other slower growing GMB lines (unable to yield enough cells for a full primary screen). Variable activities of the confirmed primary hits in the different GBM patient lines were observed. The patient line 206 responded to the greatest number of compounds and line 923 responded to the least amount of active compounds.
% is scaled to controls: 0 for no effect and ±100 for the full control effect; potency is read from the fitted curve at half-maximal effect.

SMILES	activity, negative = cell killing	Potency
NS(=O)(=O)c1cc(Cl)c(Cl)c(S(N)(=O)=O)c1	-9.53% [at 21.2 µM] (inactive)	–
NCC1CCC(C(=O)O)CC1 (configuration not stated)	-11.1% [at 21.2 µM] (inactive)	–
CN1CCN2c3ncccc3Cc3ccccc3C2C1 (configuration not stated)	-26% (inactive)	–
COc1ccc(-c2nc3ccc(C4=NNC(=O)CC4C)cc3[nH]2)cc1 (configuration not stated)	–	11.2 µM (active)
O=C(O)c1nc(=O)[nH]c(=O)[nH]1	-8.82% (inactive)	–
Fc1ccc(C(c2ccc(F)cc2)N2CCN(CC=Cc3ccccc3)CC2)cc1	–	35.5 µM (active)
CC(C)CN(C[C@@H](O)[C@H](Cc1ccccc1)NC(=O)O[C@H]1CO[C@H]2OCC[C@H]21)S(=O)(=O)c1ccc(N)cc1	-20.4% (inactive)	–
CCC[C@H](N[C@@H](C)C(=O)N1[C@@H]2CCCC[C@H]2C[C@H]1C(=O)O)C(=O)OCC	-16% (inactive)	–
O=C(CCCN1CCN(c2ccc(F)cc2)CC1)NC1c2ccccc2CSc2ccccc21 (configuration not stated)	-25% (inactive)	–
O=C(Nc1cccc2c(=O)cc(-c3nn[nH]n3)oc12)c1ccc(OCCCCc2ccccc2)cc1	-23.5% (inactive)	–
CS(=O)(=O)c1ccc(C2=C(c3ccccc3)C(=O)OC2)cc1	-12% (inactive)	–
COc1ccnc(CS(=O)c2nc3ccc(OC(F)F)cc3[nH]2)c1OC (configuration not stated)	-23.6% (inactive)	–
CCCCC(F)(F)[C@@]1(O)CC[C@H]2[C@H](CC(=O)[C@@H]2CCCCCCC(=O)O)O1	-27.9% (inactive)	–
CC[C@H](C)C(=O)O[C@H]1C[C@H](O)C=C2C=C[C@H](C)[C@H](CC[C@@H](O)C[C@@H](O)CC(=O)O)[C@H]21	-7.28% (inactive)	–
Clc1ccc(COC(Cn2ccnc2)c2ccc(Cl)cc2Cl)c(Cl)c1 (configuration not stated)	-29.4% [at 21.2 µM] (inactive)	–
CC(C)(CO)[C@@H](O)C(=O)NCCC(=O)O	-12.3% (inactive)	–
N#Cc1c(N(CC(=O)O)CC(=O)O)sc(C(=O)O)c1CC(=O)O	-9.05% (inactive)	–
CN(C)CCN(Cc1ccc(Cl)cc1)c1ccccn1	-7.41% [at 21.2 µM] (inactive)	–
CCC(=O)OCC(=O)[C@@]1(OC(=O)CC)[C@@H](C)C[C@@H]2[C@H]3CCC4=CC(=O)C=C[C@]4(C)[C@@]3(F)[C@@H](O)C[C@@]21C	-8.5% (inactive)	–
CN1CC(=O)N2C(Cc3c([nH]c4ccccc34)[C@H]2c2ccc3c(c2)OCO3)C1=O (some centres not stated)	-26.3% (inactive)	–
COc1cc2c(cc1OC)CC(=O)N(CCCN(C)C[C@H]1Cc3cc(OC)c(OC)cc31)CC2	-16.8% (inactive)	–
CC[C@H]1OC(=O)[C@H](C)[C@@H](O[C@H]2C[C@@](C)(OC)[C@@H](O)[C@H](C)O2)[C@H](C)[C@@H](O[C@@H]2O[C@H](C)C[C@H](N(C)C)[C@H]2O)[C@](C)(O)C[C@H](C)C(=NOCOCCOC)[C@H](C)[C@@H](O)[C@]1(C)O	7.95% (inactive)	–
